# Inconclusive results are not listed. A number with no mark means an inactive call. Calls of active or inactive are those of the source. Calls come from the whole dose curve; as a rule, active = well fitted inhibition curve with a large enough effect; inconclusive = small, poorly fitted or top-dose-only effect; inactive = no such curve, though single readings can be large or run the other way.
# Biological target: Cytochrome P450 3A7 (Homo sapiens) (UniProt P24462)
# Test: Cytochrome P450 family 3 subfamily A member 7 (CYP3A7) small molecule antagonists: luciferase biochemical qHTS assay (AID 1963596); note: nearly all actives have a fitted effect of over 40% in size
# Details: P450-Glo CYP3A7 enzyme luminescence, 1 h; series mostly up to 57.4 µM; activity change, negative = inhibition: at the top concentration
# Excerpt: National Center for Advancing Translational Sciences [NCATS] Assay Overview: Cytochrome P450 (CYP) enzymes are membrane-bound hemeproteins that play a key role in metabolism of drugs and xenobiotics. The CYP3A subfamily is the most abundant, representing 30% of the total adult hepatic CYP content, whereas CYP3A7 is found predominantly in human fetal liver and accounts up to 50% of the total fetal hepatic CYP content. Testing the effect of chemicals on CYP isozymes is useful to minimize the adverse drug reactions and toxicities in the drug development process. Chemicals were tested for their effect on CYP enzyme activities by using P450-Glo (TM) screening systems (Promega Corporation, Madison, WI). These systems provide a luminescent method containing proluciferin substrates and are converted to luciferin products by CYP isozymes. The luciferin products formed are detected with a luciferin detection reagent, and the amount of light produced is proportional to CYP activity. P450-Glo (TM) CYP3A7 screening system (Catalog. No. V8812) was used to detect the compounds that interfere with CYP3A7 activity. The positive control compound used for CYP3A7 assay is ketoconazole (Sigma-Aldrich, St. Louis, MO).
# Assay Protocol Summary: Two ul of enzyme-substrate mix was dispensed into medium binding white/solid 1536-well plates (Greiner Bio-One North America Inc., Monroe, NC) using a Flying Reagent Dispenser (FRD, Aurora Discovery, San Diego, CA). Compounds dissolved in DMSO, and positive control (ketoconazole) were transferred to the assay plates at 23 nl using a Pintool station (Wako, San Diego, CA). The assay plates were incubated at room temperature for 10 min. Then 2 ul of NADPH regeneration solution was added to each well of the assay plates using an FRD and incubated at room temperature for 1 h. The reaction was stopped by adding 4 ul of detection reagent using an FRD and after 20 min incubation at room temperature the luminescence signal was measured using a ViewLux plate reader (Perkin Elmer, Shelton, CT). Data were expressed as relative luminescence units.
# % is set by controls: 0 for no effect and ±100 for the full control effect; potency is the fitted concentration of half-maximal effect.
# Cytochrome P450 3A7 (Homo sapiens), sequence (P24462 whole entry, looked up): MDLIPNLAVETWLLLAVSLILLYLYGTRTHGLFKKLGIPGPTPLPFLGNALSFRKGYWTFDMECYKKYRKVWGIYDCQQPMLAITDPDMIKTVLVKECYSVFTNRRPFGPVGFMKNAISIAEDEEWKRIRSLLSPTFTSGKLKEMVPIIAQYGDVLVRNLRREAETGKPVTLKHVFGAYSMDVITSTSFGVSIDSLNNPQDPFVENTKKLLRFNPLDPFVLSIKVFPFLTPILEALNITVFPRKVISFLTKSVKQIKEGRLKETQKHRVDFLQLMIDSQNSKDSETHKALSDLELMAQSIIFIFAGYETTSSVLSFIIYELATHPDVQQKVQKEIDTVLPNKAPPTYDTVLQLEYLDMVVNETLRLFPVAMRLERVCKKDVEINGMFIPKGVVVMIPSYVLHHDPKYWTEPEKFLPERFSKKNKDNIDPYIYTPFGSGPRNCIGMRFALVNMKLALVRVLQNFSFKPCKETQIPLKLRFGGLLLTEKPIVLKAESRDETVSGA
SMILES,"activity change, negative = inhibition",Potency
COc1ccc2c3c1O[C@H]1[C@H](O)CC[C@H]4[C@@H](C2)N(C)CC[C@@]341,-26.4% [at 115 µM],
O=c1[nH]c2ccccc2n1C1CCNCC1,-20.7%,
CCN(C(C)=O)c1cccc(-c2ccnc3c(C#N)cnn23)c1,27.4%,
CCN(CC)N(O)N=O,-0.176%,
Cc1ccc([N+](=O)[O-])[c]2c1[O][Hg]2,,617 nM (active)
CC(C)NC(C)C,-9.87%,
Cc1cc(C(=O)CN2CCCC2)c(C)n1-c1ccc(F)cc1,7.32%,
COc1ccccc1N1CCNCC1,9.4%,
CCc1ccc(C2CCNCC2)cc1,-17.8%,
CC(C)[C@@H](CN1CC[C@@](C)(c2cccc(O)c2)[C@@H](C)C1)NC(=O)[C@H]1Cc2ccc(O)cc2CN1,-23.9%,
NCCCCCNC1(c2ccccc2)CCCCC1,-3.08%,
CSCC[C@@H](NC(=O)[C@@H](Cc1ccccc1)NC(=O)CNC(=O)CNC(=O)[C@@H](N)Cc1ccc(O)cc1)C(=O)O,-30.1%,
NCC(O)c1cccc(O)c1 (stereo not given),-0.927%,
O=S(=O)(c1ccc(Cl)cc1)c1ccc(Cl)cc1,,2020 nM (active)
COc1ccc(OC)c(C(O)C(C)N)c1 (stereo not given),2.75%,
CC1Sc2c(C(=O)O)c(=O)c3cc(F)c(N4CCNCC4)cc3n21 (stereo not given),16.8%,
Cc1c(Cl)cccc1S(=O)(=O)Nc1nc(CC(=O)N2CCN(C)CC2)cs1,-29.7%,
CCCCCCn1c(=O)c(C(=O)Nc2ccc(C(=O)OCCC)cc2)c(O)c2ccccc21,0.937%,
NCC(CC(=O)O)c1ccc(Cl)cc1 (stereo not given),-9.7% [at 0.91 µM],
O=[As]O[As]=O (stereo not given),5.3%,

SMILES,"activity change, negative = inhibition",Potency
O=c1n(Cl)c(=O)n(Cl)c(=O)n1Cl,6.38%,
CCCCc1ccc(C(=O)O)nc1,-0.905%,
NCc1cccnc1,-19.7%,
NP(N)(=O)NC(=O)c1ccc(F)cc1,-28.3%,
CCN(CC)C(=O)c1ccc(C2=CC3(CCNCC3)Oc3cccc(O)c32)cc1,-27.4%,
CC(=O)[O][Hg][c]1ccccc1,,977 nM (active)
C[C@H](NC(=O)Cc1cc(F)cc(F)c1)C(=O)N[C@@H]1N=C(c2ccccc2)c2ccccc2N(C)C1=O,9.26%,
CN1C(=O)C(Cc2ccc3ccccc3c2)N=C(c2ccc(O)cc2)c2cc(Cl)ccc21 (stereo not given),9.54%,
CCC1(c2cccc(O)c2)CCCCN(C)C1 (stereo not given),-29.5%,
N#Cc1cn([C@@H]2O[C@H](CO)[C@H](O)[C@@H]2O)c2ncnc(N)c12,-12.3%,
O=C1CN=C(c2cccc(Br)c2)c2oc3ccccc3c2N1,22.9%,
NC(=O)OCCCc1ccccc1,-12.8%,
CC(=O)Nc1cc([As](=O)(O)O)ccc1O,-29.4%,
CCOc1cc(C=O)ccc1O,-14.2%,
CCNC(C)Cc1cccc(C(F)(F)F)c1 (stereo not given),-17.4%,
c1ccc(C2CC2)c(OCC2=NCCN2)c1,-12.9%,
O=C(O)Cc1ccccc1,6.22%,
CC(C)(O)C(Cl)(Cl)Cl,25.7%,
O=[N+]([O-])/N=C1\NCCN1Cc1ccc(Cl)nc1,1.29%,
CC(C)NCC(O)c1ccccc1Cl (stereo not given),7.14%,
